Screening results (PubChem BioAssay)
A selection: hits, their analogues and other compounds. The true share with any hit is near 19%.
TDP1 inh: inhibitors of human tyrosyl-DNA phosphodiesterase TDP1. recombinant TDP1, AlphaScreen DNA substrate cleavage. Q9NUW8. 350,000 compounds, 0.28% hits. Potency, µM (titrated, usually from 130 µM), for the others: at the highest dose activity change, negative = inhibition, usual class: inhibitors; note: potency is the fitted concentration of half-maximal effect; % is set by controls: 0 for no effect and ±100 for the full control effect; nearly all actives have a fitted effect of over 40% in size
Target sequence (Q9NUW8 whole entry, looked up): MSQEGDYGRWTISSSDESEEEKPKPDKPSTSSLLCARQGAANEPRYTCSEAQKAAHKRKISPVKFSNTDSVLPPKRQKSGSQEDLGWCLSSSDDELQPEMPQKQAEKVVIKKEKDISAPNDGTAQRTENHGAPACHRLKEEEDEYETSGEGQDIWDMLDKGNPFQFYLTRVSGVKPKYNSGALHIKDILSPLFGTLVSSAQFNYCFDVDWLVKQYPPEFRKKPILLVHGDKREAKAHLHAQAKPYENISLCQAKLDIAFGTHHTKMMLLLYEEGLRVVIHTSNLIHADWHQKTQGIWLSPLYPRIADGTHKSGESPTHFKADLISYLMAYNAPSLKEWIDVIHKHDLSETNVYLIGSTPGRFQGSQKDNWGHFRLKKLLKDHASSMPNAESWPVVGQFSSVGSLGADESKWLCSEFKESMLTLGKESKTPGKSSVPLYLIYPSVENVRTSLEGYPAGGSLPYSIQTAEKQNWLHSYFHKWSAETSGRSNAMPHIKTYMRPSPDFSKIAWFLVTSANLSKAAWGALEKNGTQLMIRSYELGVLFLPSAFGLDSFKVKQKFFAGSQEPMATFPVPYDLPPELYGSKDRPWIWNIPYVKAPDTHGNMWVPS
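E. coli-derived human Tdp1, 1 nM final. Cpd preinc 15 min RT; substrate 15 nM final, 5 min RT; AS bead mix 10 ug/ml final, 10 min RT. Signal loss = tyrosine-FITC cleavage. No-enzyme wells = max signal.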
IL1B secr inh: inhibitors of inflammasome signaling (IL-1 beta secretion); 360,000 compounds, 4.7% hits; AID 743279; THP-1 LPS/ATP IL-1B secretion, AlphaLISA, 16 h; hits give low values; activity change, % at 57.5 µM; in the data active = activity change below about -50%; inconclusive = mostly about -30% to -49%; note: % is set by controls: 0 for no effect and ±100 for the full control effect
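Secreted IL-1B measured by AlphaLISA bead assay after 16 h compound exposure of THP-1 cells; compounds (final up to 57.5 uM) added 1 h before LPS (250 ng/mL) and ATP (1.25 mM) stimulation; lower signal means less secretion.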
TDP1 cell noCPT: qHTS for Inhibitors of human tyrosyl-DNA phosphodiesterase 1 (TDP1): qHTS in cells in absence of CPT. DT40 Tdp1-/- hTDP1 cells, no CPT, ATP luminescence, 48 h. Potency, µM (titrated, usually from 46.2 µM), without a hit: at the top dose activity change, negative = growth inhibition, most hits filed as inhibitors. 420,000 compounds, 15% hits. AID 686978, 2013; note: potency is the fitted concentration of half-maximal effect; % is set by controls: 0 for no effect and ±100 for the full control effect; nearly all actives have a fitted effect of over 55% in size
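Stably hTDP1-transfected Tdp1-null chicken DT40 cells were treated with library compounds minus camptothecin and grown for at least 48 hr at 37 °C, after which cellular ATP was quantified by luminescence.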
TDP1 cell CPT: DT40-hTDP1 cell growth loss with CPT; AID 686979; Potency, µM (doses to about 46.2 µM), for inactives: top-dose activity change, negative = growth inhibition, hits mostly inhibitors; chicken DT40 Tdp1-/-;hTDP1 cells + 20 nM CPT, ATP luminescence, 48 h; 420,000 compounds, 12% hits; note: potency is the fitted concentration of half-maximal effect; % is set by controls: 0 for no effect and ±100 for the full control effect; nearly all actives have a fitted effect of over 55% in size
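Cell growth measured by CellTiter-Glo luminescence after a minimum 48 h, 37 C compound exposure with 20 nM CPT in Tdp1-knockout DT40 cells stably expressing hTDP1, seeded 400/well; qHTS titration format.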
TGFb SMAD3 inh: inhibitors of TGF-b signaling | HepG2 CAGA-GFP TGF-b/SMAD3 reporter, GFP fluorescence, 18 h; TGF-beta stimulated, 500 pg/mL final | Potency, µM (doses to about 46.1 µM), for inactives: at the top dose activity, negative = inhibition, hits mostly inhibitors | 410,000 compounds, 1.2% hits | AID 588855; note: potency is the fitted concentration of half-maximal effect; % is set by controls: 0 for no effect and ±100 for the full control effect; nearly all actives have a fitted effect of over 65% in size
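HEPG2 CAGA-GFP, 1000 cells/well; 2 h settle, 37 C; cpd via pin tool; TGF-b 500 pg/mL final; 18 h, 37 C; GFP imaging ex488/em500-530; %Activity normalised to -TGF-b and +DMSO controls; CRC fit, curve class.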
HepG2 tox: HepG2 cytotoxicity, counter-screen for TGF-b inhibitors; HepG2 CAGA-GFP viability, ATP luminescence, 18 h; Potency, µM (doses to about 46.1 µM), for inactives: at the top dose activity change, negative = cytotoxicity, usual class: cytotoxic; 410,000 compounds, 0.76% hits; AID 588856; note: potency is the fitted concentration of half-maximal effect
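CellTiter-Glo luminescence gave cytotoxicity after 18 hours at 37 degrees C. The cells were HepG2 CAGA-GFP in 1% FBS DMEM, stimulated with 500 pg/mL TGF-beta after compound addition. %Activity was normalised to no-cell wells (complete cell-killing) and DMSO (no toxicity), and curves were fitted and classified.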
* hit, by the source's call; i = inactive; ? = inconclusive; . = no result given; [ ] = remark or other dose. Unless noted, calls come from the whole dose curve; as a rule, active = well fitted curve in the direction sought with a large enough effect; inconclusive = small, poorly fitted or top-dose-only effect, or another doubt; inactive = no such curve, though single readings can be large; an effect the other way counts as inactive or inconclusive.

SMILES | TDP1 inh | IL1B secr inh | TDP1 cell noCPT | TDP1 cell CPT | TGFb SMAD3 inh | HepG2 tox
Cn1c(SCC(=O)Nc2ccc(Cl)cn2)nnc1C1CC1 | 2% | -78* | 24% | -1% | 0% | 5%
Clc1ccc(-c2nnn3c2nc(N2CCCCC2)c2ccccc23)cc1 | -1% | . | 0% | 1% | -17% | -11%
COc1ccc(CCNC(=O)c2ccc3c(c2)ncn3-c2ccc(C)cc2C)cc1OC | 13% | . | 21µM* | ? | ? | -38%
O=C(COC(=O)c1cnccn1)c1ccc([N+](=O)[O-])cc1 | . | -54* | ? | 23µM* | 8% | -16%
COc1ccccc1N(CC(=O)NCc1ccccc1)S(=O)(=O)c1cccs1 | . | 36 | ? | ? | -1% | -3%
CCOc1ccc(/C=N/NC(=O)Cc2ccccc2)cc1CN1CC2CC(C1)c1cccc(=O)n1C2 (stereo not drawn) | 3% | -104* | 21µM* | ? | -7% | -11%
Fc1ccc(-c2nc(Nc3cccc(C(F)(F)F)c3)nc3c2COc2ccccc2-3)cc1 | 9% | . | ? | ? | -9% | 0%
CCNC(=O)C1(C)CCN(C(=O)c2cccc(OC(C)=O)c2C)C1 (stereo not drawn) | . | 1 | -23% | 3% | 27% | 0%
C/C(=C\C(=O)c1ccc(Br)cc1)Nc1cccc(Cl)c1 | . | 18 | -25% | -2% | -6% | -39%
CCOC(=O)C1(C)CCCN(C(=O)c2ccccc2OC(F)(F)F)C1 (stereo not drawn) | . | 3 | -25% | -26% | -5% | 0%
COc1cccc(NC(=O)C(=O)NCCCN2CCCC2=O)c1 | -3% | -2 | -1% | 14% | 8% | -11%
CCOc1cc(/C=C2/SC(=S)NC2=O)ccc1OC(=O)c1ccco1 | 5% | -51* | 12µM* | 23µM* | 14% | -27%
COCCn1c(-c2cccs2)nc2nc3ccccc3nc21 | -2% | 25 | ? | ? | -5% | -31%
CCc1nnc(NC(=O)CSc2nnc3c(C)cc4c(C)ccc(C)c4n23)s1 | 1% | 30 | 4.6µM* | 3.7µM* | 0% | 0%
COc1ccc(C(O)c2nc(-c3ccc4ccccc4c3)cs2)cc1 (stereo not drawn) | . | 15 | 16µM* | ? | -9% | -2%
CC12CCC(C(=O)n3c1nc1ccccc13)C2(C)C (stereo not drawn) | -6% | ? | 21µM* | 18µM* | -12% | -27%
COc1cc(C2c3c(-c4c(C)cc(C)cc4O)n[nH]c3C(=O)N2CCCOC(C)C)cc(OC)c1OC (stereo not drawn) | 5% | . | -16% | ? | 10% | -3%
Fc1ccccc1Cn1cc(C(=S)N2CCOCC2)c2ccccc21 | . | -25 | 16µM* | ? | -19% | -10%
S=c1nccc(-c2ccc3c(c2)CCO3)[nH]1 | . | 24 | ? | 10µM* | 12% | -7%
Cc1cc(NS(=O)(=O)c2ccc(NC(=O)COc3ccc(Cl)c(C)c3)cc2)no1 | 5% | 4 | 3% | -1% | 17% | 4%
O=C(O)Cc1ccc(C(=O)c2ccccc2)s1 | 3% | -8 | -4% | 1% | 5% | -11%
O=C(CSc1nc2c(c(=O)n1-c1ccccc1)SCC2)NCC1CCCO1 (stereo not drawn) | . | 20 | -14% | 18% | 0% | 13%
COC(=O)C1=C[C@@H](C(=O)OC)C2C3=C(C(=O)[C@@]2(C)NC(=O)c2ccccc2)[C@H](c2ccccc2)[C@@H]2C(=O)N(c4ccccc4)C(=O)[C@@H]2[C@@H]3C1 (stereo partly drawn) | 6% | . | . | . | 3% | -1%
COc1cc2[nH]c(=O)n(CCC(=O)N3CCN(c4cccc(C)c4C)CC3)c(=O)c2cc1OC | 2% | 34 | ? | 23µM* | 13% | -21%
O=S(=O)(N=C1C=CC(=NS(=O)(=O)c2ccccc2)c2ccccc21)c1ccccc1 | . | 0 | 6.5µM* | 7.3µM* | ? | -117%
SMILES | TDP1 inh | IL1B secr inh | TDP1 cell noCPT | TDP1 cell CPT | TGFb SMAD3 inh | HepG2 tox
COc1cc(CNc2ncc(-c3ccc(Cl)cc3)n2C)cc(OC)c1OC | . | -19 | 2.1µM* | 13µM* | -13% | -34%
Cc1cc(NC(=O)c2ccc([N+](=O)[O-])cc2)no1 | 6% | -19 | -16% | 5% | 9% | 1%
O=C(C1CCC(Cn2c(=O)c3sccc3n(Cc3ccccc3)c2=O)CC1)N1CCCCC1 (stereo not drawn) | 5% | . | ? | ? | ? | -23%
O=C1NC(=S)N/C1=C/C=C/c1ccccc1 | -5% | 2 | -17% | -1% | -3% | -1%
COc1ccc(-c2csc(N3CCN(C(=O)c4ccco4)CC3)n2)cc1 | 5% | ? | ? | ? | -9% | -40%
O=C(Nc1cccc(S(=O)(=O)N2CCOCC2)c1)c1cc(S(=O)(=O)N2CCOCC2)c(Cl)cc1Cl | . | -1 | ? | 15µM* | -19% | -24%
COc1ccc(CC(=O)Nc2ccncc2Cl)cc1 | 3% | -9 | 1.8µM* | 4.6µM* | 1% | -17%
CSCC[C@H](NC(=O)c1ccco1)c1nnc2ccccn12 | 3% | 9 | 1% | 16% | 12% | 8%
CN(CCOc1ccc(Cl)cc1)C(=O)c1cc([N+](=O)[O-])ccc1N1CCOCC1 | -9% | -5 | 12µM* | 21µM* | -17% | -14%
CCOc1cc(/C=C2\N=C(SC(C)C(N)=O)N(c3ccc(OC(F)F)cc3)C2=O)ccc1O (stereo not drawn) | 4% | -12 | 10µM* | ? | 25% | -38%
COc1ccc(-n2cnc3sc4c(c3c2=O)CCCC4)cc1 | -4% | -7 | ? | ? | -1% | -10%
COc1ccc(Cc2c(C)nn(-c3nc(C)c(C(=O)Nc4cccc(C(C)=O)c4)s3)c2C)cc1 | 1% | . | 12µM* | 9.2µM* | ? | -9%
Cc1ccc2c(c1)C(c1ccc(F)cc1)N(C(=O)c1ccc(OC(C)C)cc1)CC(=O)N2 (stereo not drawn) | 6% | . | ? | ? | 0% | -60%
Nc1nnc(SCC(=O)Nc2ccc(N3CCOCC3)c(Cl)c2)s1 | 5% | i | 12µM* | 18µM* | 20% | 28%
